Assay results from PubChem BioAssay AID720597 (Broad Institute, 2013).
Results with a measured potency or affinity are listed apart. Calls of active or inactive are those of the source.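 How the source made its calls: active means fitted half-maximal dose no more than twice the top valid tested dose, for compounds that lower signal; inconclusive means fit invalid, or curve flat with activity between -70 and -30; inactive means potency past limit, curve flat within ±30, or signal increasing.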

These compounds were tested against NAD-dependent protein deacylase sirtuin-5, mitochondrial (Homo sapiens) (UniProt Q9NXA8) (assay: blockers of sirtuin-5 peptide desuccinylation – biochemical, fluorescence imaging, cherry-pick, set 6, dose response (AID 720597;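 further: lower AMC signal can also come from blocking the trypsin step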)). Details: Purified SirT5, succinyl-peptide-AMC/trypsin fluorescence; series mostly up to 15 µM.
Chain of NAD-dependent protein deacylase sirtuin-5, mitochondrial (Homo sapiens) (Q9NXA8 whole entry, looked up): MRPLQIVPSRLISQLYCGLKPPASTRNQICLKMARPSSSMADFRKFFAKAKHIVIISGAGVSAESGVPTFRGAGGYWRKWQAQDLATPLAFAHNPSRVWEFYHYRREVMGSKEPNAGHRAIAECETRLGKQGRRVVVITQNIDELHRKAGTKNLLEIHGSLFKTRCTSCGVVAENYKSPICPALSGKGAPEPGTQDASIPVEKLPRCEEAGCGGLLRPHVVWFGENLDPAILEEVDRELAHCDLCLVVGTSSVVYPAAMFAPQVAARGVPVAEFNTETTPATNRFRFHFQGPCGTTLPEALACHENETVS
`C[C@H]1CN([C@@H](C)CO)C(=O)Cc2cc(NC(=O)Nc3ccc(F)cc3)ccc2O[C@H]1CN(C)C` was tested, and the outcome was “inactive”.
With `CCC(=O)N1CC2(C1)[C@H](c1ccccc1)[C@H](CO)N2Cc1ccccc1OC` the outcome was “inactive”.
`C[C@@H]1CN([C@@H](C)CO)C(=O)c2cc(NS(=O)(=O)c3ccccc3)ccc2O[C@@H](C)CCCCO[C@@H]1CN(C)Cc1ccc(C(F)(F)F)cc1` was tested, and the outcome was “inactive”.
With `CO[C@H]1CC[C@@H]2CCOc3c(C#N)cccc3C(=O)N(C)C[C@H](C)C(=O)N(C)C[C@@H]1O2` the outcome was “inactive”.
With `O=C(C[C@H]1CC[C@H]2[C@@H](COC[C@@H](O)CN2Cc2cccc(Cl)c2)O1)N1CCCCC1` the outcome was “inactive”.
For `COc1ccc(S(=O)(=O)Nc2ccc3c(c2)C(=O)N([C@@H](C)CO)C[C@H](C)[C@@H](CN(C)Cc2ccc(C(F)(F)F)cc2)OCCCC[C@@H](C)O3)cc1`, the outcome was “inactive”.
In the case of `COCC(=O)N1C[C@@H](C)[C@@H](OC)CN(C)C(=O)c2cc(NC(=O)c3cc(C)on3)ccc2OC[C@H]1C`, the outcome is reported as “inactive”.
`C[C@@H]1CN([C@@H](C)CO)C(=O)c2cc(NS(=O)(=O)c3ccccc3)ccc2O[C@@H]1CN(C)Cc1ccc(Oc2ccccc2)cc1` was tested, and the outcome was “inactive”.
`C[C@@H]1CN([C@@H](C)CO)S(=O)(=O)c2ccc(/C=C/c3ccccc3)cc2O[C@@H]1CN(C)C(=O)NC1CCCCC1` was tested, and the outcome was “inactive”.
For `COc1ccc(S(=O)(=O)N(C)C[C@H]2Oc3ncc(/C=C/c4ccccc4)cc3C(=O)N([C@H](C)CO)C[C@@H]2C)cc1`, the outcome was “inactive”.
For `C[C@@H]1CN([C@H](C)CO)S(=O)(=O)c2ccc(C3=CCCCC3)cc2O[C@H]1CN(C)S(=O)(=O)c1ccc(F)cc1`, the outcome was “inactive”.
